The record followed here is PMC7862700, “An all-to-all approach to the identification of sequence-specific readers for epigenetic DNA modifications on cytosine”.

Holding throughout (experiment): DAPPL (digital affinity profiling via proximity ligation, sequencing); 10 mM Tris-HCl pH 7.5, 50 mM NaCl, 1 mM DTT, 4% glycerol, room temperature, 30 min; GST-TFs on glutathione beads, 16-mer random dsDNA library, 0.1% formaldehyde crosslink after washing; high values mean tight binding
Conditions in all cases: protein: recombinant; tags: N-terminal GST; dsDNA, one strand shown

The target in one experiment is T1, ERF (Homo sapiens, UniProt P50548 1-548).
T1 sequence: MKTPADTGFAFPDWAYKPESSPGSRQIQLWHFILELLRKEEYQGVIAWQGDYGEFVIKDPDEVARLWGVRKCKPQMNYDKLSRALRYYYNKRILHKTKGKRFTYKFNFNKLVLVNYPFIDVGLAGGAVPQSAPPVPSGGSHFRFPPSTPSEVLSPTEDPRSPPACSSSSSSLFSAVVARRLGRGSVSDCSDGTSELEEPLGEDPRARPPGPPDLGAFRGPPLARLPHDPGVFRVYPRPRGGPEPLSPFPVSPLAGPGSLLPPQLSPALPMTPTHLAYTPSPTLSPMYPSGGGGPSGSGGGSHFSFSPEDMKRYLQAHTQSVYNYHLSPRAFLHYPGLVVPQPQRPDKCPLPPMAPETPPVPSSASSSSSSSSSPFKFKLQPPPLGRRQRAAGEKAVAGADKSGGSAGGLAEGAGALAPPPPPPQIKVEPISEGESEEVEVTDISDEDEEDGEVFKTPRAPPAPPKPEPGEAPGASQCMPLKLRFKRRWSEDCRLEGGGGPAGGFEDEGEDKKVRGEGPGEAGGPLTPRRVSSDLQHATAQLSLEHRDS
The method in brief:
(§1)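 A tag-only sample was pooled with DNA-barcoded human transcription factors that had been expressed in yeast as GST fusions and captured on glutathione beads. The pools were incubated for 30 min at room temperature with 200 nmole of a random double-stranded 16-mer DNA library in Tris/NaCl/DTT/glycerol buffer, then washed, crosslinked with 0.1% formaldehyde, proximity-ligated (BsaI/T4 ligase, 1 h, 37 °C), PCR-amplified and sequenced on an Illumina NextSeq500. Binding signal is each hexamer's read frequency for a factor divided by its frequency for the tag-only sample.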

The next experiment addresses T2, ETV3L (Homo sapiens, UniProt Q6ZN32 1-361).
T2 sequence: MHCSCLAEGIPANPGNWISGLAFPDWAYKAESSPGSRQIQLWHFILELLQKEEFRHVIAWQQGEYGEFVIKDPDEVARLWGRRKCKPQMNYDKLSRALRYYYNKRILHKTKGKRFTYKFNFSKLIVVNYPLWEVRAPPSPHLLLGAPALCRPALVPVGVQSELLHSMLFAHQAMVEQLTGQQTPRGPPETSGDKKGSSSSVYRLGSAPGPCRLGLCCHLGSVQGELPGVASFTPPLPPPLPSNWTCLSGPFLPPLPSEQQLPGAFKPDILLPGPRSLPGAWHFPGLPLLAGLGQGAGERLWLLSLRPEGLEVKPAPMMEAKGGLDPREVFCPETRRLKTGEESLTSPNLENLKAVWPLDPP
The method in brief: as §1

In another experiment the target is T3, ETS2 (Homo sapiens, UniProt P15036 1-469).
T3 sequence: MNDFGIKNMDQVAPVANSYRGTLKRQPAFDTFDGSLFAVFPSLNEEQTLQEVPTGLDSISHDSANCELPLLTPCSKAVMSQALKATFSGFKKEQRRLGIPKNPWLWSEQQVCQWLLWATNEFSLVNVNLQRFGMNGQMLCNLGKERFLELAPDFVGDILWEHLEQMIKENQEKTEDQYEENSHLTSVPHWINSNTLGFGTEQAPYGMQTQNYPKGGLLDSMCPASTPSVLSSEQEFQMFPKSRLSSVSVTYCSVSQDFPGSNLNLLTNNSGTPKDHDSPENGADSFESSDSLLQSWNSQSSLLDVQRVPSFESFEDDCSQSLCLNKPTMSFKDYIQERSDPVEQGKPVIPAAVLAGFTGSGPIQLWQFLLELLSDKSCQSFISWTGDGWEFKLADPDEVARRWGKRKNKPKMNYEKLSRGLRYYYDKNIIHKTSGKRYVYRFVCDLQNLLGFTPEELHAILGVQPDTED
The method in brief: as §1

In a further experiment the target is T4, SPDEF (Homo sapiens, UniProt O95238 1-335).
T4 sequence: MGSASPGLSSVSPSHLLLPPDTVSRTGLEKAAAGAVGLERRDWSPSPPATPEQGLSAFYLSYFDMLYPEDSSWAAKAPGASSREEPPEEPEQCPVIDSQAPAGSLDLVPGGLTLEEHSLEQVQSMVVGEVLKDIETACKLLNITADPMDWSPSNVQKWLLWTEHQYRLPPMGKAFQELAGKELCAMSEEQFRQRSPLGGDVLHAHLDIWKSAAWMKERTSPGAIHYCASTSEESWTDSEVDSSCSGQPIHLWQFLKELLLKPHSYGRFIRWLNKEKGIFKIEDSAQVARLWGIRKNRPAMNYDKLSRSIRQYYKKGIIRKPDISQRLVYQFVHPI
The method in brief: as §1

The target of another experiment is T5, ETV7 (Homo sapiens, UniProt Q9Y603 1-341).
T5 sequence: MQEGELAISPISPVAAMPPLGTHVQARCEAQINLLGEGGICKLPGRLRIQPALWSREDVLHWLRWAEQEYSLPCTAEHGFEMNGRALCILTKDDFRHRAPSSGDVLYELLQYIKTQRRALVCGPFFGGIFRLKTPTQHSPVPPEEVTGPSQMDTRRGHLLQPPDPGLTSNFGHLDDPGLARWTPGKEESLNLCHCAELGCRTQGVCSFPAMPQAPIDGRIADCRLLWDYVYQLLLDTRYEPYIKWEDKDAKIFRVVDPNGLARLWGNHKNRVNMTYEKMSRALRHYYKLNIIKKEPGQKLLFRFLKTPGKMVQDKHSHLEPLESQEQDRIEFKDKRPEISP
In outline: as §1

The next experiment deals with T6, ELF5 (Homo sapiens, UniProt Q9UKW6-2 1-255).
T6 sequence: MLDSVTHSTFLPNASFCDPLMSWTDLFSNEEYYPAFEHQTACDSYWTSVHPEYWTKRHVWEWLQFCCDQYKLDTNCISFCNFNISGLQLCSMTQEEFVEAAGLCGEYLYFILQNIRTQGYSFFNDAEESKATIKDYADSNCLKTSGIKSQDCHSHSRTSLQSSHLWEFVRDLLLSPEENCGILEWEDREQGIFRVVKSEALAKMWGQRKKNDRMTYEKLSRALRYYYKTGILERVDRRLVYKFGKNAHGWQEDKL
The method in brief: as §1

The target in a further experiment is T7, ETV3 (Homo sapiens, UniProt P41162-2 1-143).
T7 sequence: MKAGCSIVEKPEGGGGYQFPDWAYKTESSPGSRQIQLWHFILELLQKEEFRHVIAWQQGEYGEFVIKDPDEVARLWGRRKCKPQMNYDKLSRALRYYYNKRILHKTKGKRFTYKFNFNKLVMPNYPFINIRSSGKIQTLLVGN
In outline:
as §1

A further experiment deals with ETV6 (Homo sapiens, UniProt P41212 1-452). In outline:
as §1

ETV6, sequence (P41212 whole entry): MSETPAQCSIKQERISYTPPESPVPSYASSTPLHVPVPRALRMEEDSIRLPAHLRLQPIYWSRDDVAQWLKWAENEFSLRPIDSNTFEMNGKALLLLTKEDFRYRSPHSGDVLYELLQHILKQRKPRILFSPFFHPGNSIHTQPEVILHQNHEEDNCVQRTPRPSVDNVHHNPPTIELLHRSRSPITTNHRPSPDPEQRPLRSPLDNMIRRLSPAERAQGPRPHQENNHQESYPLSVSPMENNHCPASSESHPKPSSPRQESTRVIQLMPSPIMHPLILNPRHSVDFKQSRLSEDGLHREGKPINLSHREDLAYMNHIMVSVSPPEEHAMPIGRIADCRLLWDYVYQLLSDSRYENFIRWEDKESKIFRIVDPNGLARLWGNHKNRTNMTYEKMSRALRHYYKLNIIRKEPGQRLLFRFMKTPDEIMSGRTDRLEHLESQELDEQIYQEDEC

In the case of GTTCAT, the binding signal in the experiment with ERF is 1.11 fold enrichment (6-mer frequency, TF over GST control); with ETV3L, 1.16 fold enrichment (6-mer frequency, TF over GST control); with ETS2 it was 1.16 fold enrichment (6-mer frequency, TF over GST control); in the experiment with SPDEF, 1.18 fold enrichment (6-mer frequency, TF over GST control); with ETV7, 1.05 fold enrichment (6-mer frequency, TF over GST control); in the experiment with ELF5, 1.1 fold enrichment (6-mer frequency, TF over GST control). For the same sequence, the binding signal with ETV3 was 1.1 fold enrichment (6-mer frequency, TF over GST control); with ETV6 it was 1.17 fold enrichment (6-mer frequency, TF over GST control).

On to TCCGCG, for which the binding signal is 1.22 fold enrichment (6-mer frequency, TF over GST control) with ERF; 1.29 fold enrichment (6-mer frequency, TF over GST control) with ETV3L; 1.36 fold enrichment (6-mer frequency, TF over GST control) in the experiment with ETS2; 1.4 fold enrichment (6-mer frequency, TF over GST control) with SPDEF; 1.31 fold enrichment (6-mer frequency, TF over GST control) in the experiment with ETV7; 1.55 fold enrichment (6-mer frequency, TF over GST control) in the experiment with ELF5. Besides, the binding signal with ETV3 is 1.37 fold enrichment (6-mer frequency, TF over GST control); with ETV6, 1.25 fold enrichment (6-mer frequency, TF over GST control).

On to CATAAC, for which the binding signal with ERF was 1.12 fold enrichment (6-mer frequency, TF over GST control); with ETV3L, 1.18 fold enrichment (6-mer frequency, TF over GST control); with ETS2, 1.19 fold enrichment (6-mer frequency, TF over GST control); with SPDEF, 1.15 fold enrichment (6-mer frequency, TF over GST control); with ETV7 it was 1.18 fold enrichment (6-mer frequency, TF over GST control); in the experiment with ELF5, 1.15 fold enrichment (6-mer frequency, TF over GST control). In addition, the binding signal is 1.17 fold enrichment (6-mer frequency, TF over GST control) with ETV3 and 1.23 fold enrichment (6-mer frequency, TF over GST control) with ETV6.

For ACACTC, the binding signal in the experiment with ERF was 1.06 fold enrichment (6-mer frequency, TF over GST control); with ETV3L, 1.08 fold enrichment (6-mer frequency, TF over GST control); with ETS2 it was 1.14 fold enrichment (6-mer frequency, TF over GST control); with SPDEF, 1.02 fold enrichment (6-mer frequency, TF over GST control); with ETV7, 1.07 fold enrichment (6-mer frequency, TF over GST control); with ELF5, 1.05 fold enrichment (6-mer frequency, TF over GST control). For the same sequence, the binding signal with ETV3 was 1.16 fold enrichment (6-mer frequency, TF over GST control); with ETV6 it was 1.11 fold enrichment (6-mer frequency, TF over GST control).

ACTTAA: the binding signal is 1.26 fold enrichment (6-mer frequency, TF over GST control) with ERF; 1.16 fold enrichment (6-mer frequency, TF over GST control) with ETV3L; 1.19 fold enrichment (6-mer frequency, TF over GST control) with ETS2; 1.17 fold enrichment (6-mer frequency, TF over GST control) in the experiment with SPDEF; 1.27 fold enrichment (6-mer frequency, TF over GST control) with ETV7; 1.16 fold enrichment (6-mer frequency, TF over GST control) with ELF5. For the same sequence, the binding signal was 1.17 fold enrichment (6-mer frequency, TF over GST control) in the experiment with ETV3 and 1.21 fold enrichment (6-mer frequency, TF over GST control) with ETV6.

For TTGCGG, the binding signal was 1.25 fold enrichment (6-mer frequency, TF over GST control) with ERF; 1.3 fold enrichment (6-mer frequency, TF over GST control) with ETV3L; 1.21 fold enrichment (6-mer frequency, TF over GST control) with ETS2; 1.24 fold enrichment (6-mer frequency, TF over GST control) with SPDEF; 1.29 fold enrichment (6-mer frequency, TF over GST control) in the experiment with ETV7; 1.24 fold enrichment (6-mer frequency, TF over GST control) with ELF5. Also, the binding signal in the experiment with ETV3 was 1.34 fold enrichment (6-mer frequency, TF over GST control); with ETV6, 1.41 fold enrichment (6-mer frequency, TF over GST control).

In the case of TCTGTG, the binding signal is 1.15 fold enrichment (6-mer frequency, TF over GST control) with ERF; 1.2 fold enrichment (6-mer frequency, TF over GST control) with ETV3L; 1.13 fold enrichment (6-mer frequency, TF over GST control) with ETS2; 1.06 fold enrichment (6-mer frequency, TF over GST control) in the experiment with SPDEF; 1.26 fold enrichment (6-mer frequency, TF over GST control) with ETV7; 1.04 fold enrichment (6-mer frequency, TF over GST control) with ELF5. The binding signal with ETV3 is 1.04 fold enrichment (6-mer frequency, TF over GST control); with ETV6, 1.07 fold enrichment (6-mer frequency, TF over GST control).
